Test results taken from PubChem BioAssay AID624202 (National Center for Advancing Translational Sciences (NCATS), 2012).
The campaign covered roughly 380,000 compounds. About 4,000 (1.1%) were called active. About 3% were inconclusive and are not listed. This excerpt belongs to a sample that is enriched for actives. A number with no mark means an inactive call. Calls come from the whole dose curve; as a rule, active = well fitted activation curve with a large enough effect; inconclusive = small, poorly fitted or top-dose-only effect; inactive = no such curve, though single readings can be large or run the other way.

experiment: qHTS Assay to Identify Small Molecule Activators of BRCA1 Expression; conditions: MCF7-BRCA1-FFLuc reporter, luminescence, 48 h; series mostly up to 46.1 µM; activation: at the top concentration; note: nearly all actives have a fitted effect of over 80% in size
In short: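 MCF7-BRCA1-FFLuc cells, 2000/well in phenol-red-free MEM, attached 2 h then treated 48 h at 37 C. Luciferase luminescence read 15 min after reagent; normalized to genistein maximum activation (10microM) and DMSO, concentration-response fitted.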
Potency is the fitted concentration of half-maximal effect.

SMILES	activation [%]	Potency
COc1ccc(-c2nc3ccccc3o2)cc1NC(=O)c1cc([N+](=O)[O-])ccc1N1CCOCC1	11.7	–
COCCNC(=O)c1ccc2c(c1)N=C(C)c1cc(C)ccc1S2	-66.9	–
COc1ccc(S(=O)(=O)NCCSc2nnnn2-c2ccccc2)cc1	-7.8	–
CN(N=O)c1ccc(C=C2c3ccccc3-c3ccccc32)cc1	-55.1	–
Cc1ccc(S(=O)(=O)N2CCCCC2)cc1NC(=O)c1cccnc1	-7.67	–
O=C(NCCCn1ccnc1)c1cc2c(s1)CCCC2	0.602	–
Cc1c(C(=O)NCCCc2ccccc2)cccc1[N+](=O)[O-]	-6.52	–
CCOC(=O)c1c(-c2ccc(OC)cc2)oc2ccc(OCc3ccc(C(=O)OC)cc3)cc12	11.6	–
CSCCNC(=O)c1ccc2nc(Cc3ccccc3F)oc2c1	–	12.6 µM (active)
CC(C)=C1SC(N2CCN(c3ccc(C)c(Cl)c3)CC2)=NC1=O	-11.5	–
C(=Nc1ccc(/C=C/c2ccnc3ccccc23)cc1)c1cc2c3c(c1)CCCN3CCC2	5.17	–
CC(=O)c1cc(C#N)c(SCC(=O)Nc2nccs2)nc1C	–	2 µM (active)
COc1ccccc1C(=O)OCc1cc(=O)n2nc(-c3cccs3)sc2n1	-16.9	–
CN(C)CCCn1c(-c2ccc(Cl)cc2)csc1=Nc1ccccc1	-56.6	–
CC(C)CC(=O)NC(=S)Nc1ccc(F)cc1F	46.9	–
Cc1ccc(-c2cc(-c3coc4ccccc4c3=O)c3c(n2)-c2cc(Cl)ccc2OC3)cc1	5.07	–
CCCCN(C)S(=O)(=O)c1ccc(C(=O)Nc2sc3c(c2C(N)=O)CC(C)(C)NC3(C)C)cc1	-0.616	–
CC1CCN(C(=S)c2ccc(-c3ccc(Cl)cc3Cl)o2)CC1	71.8	–
Cc1ccnc(NC(=O)c2ccc(NC(=O)c3ccco3)cc2)c1	–	11.2 µM (active)
COc1ccc(OCc2cc(C(=O)N3CCCC3)no2)c2ccccc12	64.4	–
Cc1nn(C(=O)c2c(F)cccc2F)c(C)c1S(=O)(=O)N1CCOCC1	3.27	–
CCOC(=O)c1cccc(NS(=O)(=O)c2cn(C)c(C)n2)c1	-4.82	–
COc1ccc(Cc2nc3ccc(C(=O)NCC4CCOCC4)cc3o2)cc1OC	-5.09	–
CC(C)c1ccc(NC(=O)Cn2ncc3ccccc32)cc1	–	10 µM (active)
O=C(NC(=S)Nc1ccc(Cl)cc1Cl)C1CC1	–	3.16 µM (active)
O=C(NCc1cccnc1)c1nc(-c2cccs2)no1	-4.18	–
Cc1ccc(C)c(CN2C(=O)c3ccccc3S(=O)c3ccc(C(=O)N4CCOCC4)cc32)c1 (stereo not drawn)	-8.36	–

SMILES	activation [%]	Potency
CC1CC(C)CN(c2oc(-c3ccc(OCc4ccc(Cl)cc4)cc3)nc2C#N)C1 (stereo not drawn)	7.19	–
CC(C)CNC(=S)Nc1ccc(F)cc1	–	10 µM (active)
CC(=O)c1ccc(NC(=O)COc2ccccc2-c2nc(-c3ccccc3)no2)cc1	0	–
COc1cccc(NC(=O)CSc2nnc(-c3cccnc3)o2)c1	-36.4	–
CCCNC(=O)C1CC(=O)N(c2ccc(OCc3ccccc3)cc2)C1 (stereo not drawn)	–	3.16 µM (active)
COC(=O)[C@H](Cc1ccccc1)NC(=O)Nc1ccc(S(N)(=O)=O)cc1	-8.89	–
Cc1ccccc1CNC(=O)c1ccc(NC(=O)N2CCCCc3ccccc32)cc1	0	–
COc1cc2nc(N3CCCN(C)CC3)nc(NC(C)C)c2cc1OC	4.14	–
COc1ccc(/C=C/c2nnc(NC(=O)C(C)C)s2)cc1	–	3.98 µM (active)
CCc1ccc(NC(=O)Cn2ncn3c(cc4ccccc43)c2=O)cc1	-0.0009	–
C/C=C/NNC(=O)Cc1ccc(OC)cc1	-35.7	–
CC(=O)c1cccc(NC(=O)[C@@H](NC(N)=O)C(C)C)c1	-13.3	–
COc1cccc(C(=O)NCC(=O)OCc2cc(=O)n3ccsc3n2)c1	23.2	–
Cc1cc(NC(=O)Nc2c[nH]c(=O)[nH]c2=O)ccc1Br	10	–
Brc1ccccc1C1N=C(c2ccccc2)NO1 (stereo not drawn)	42.9	–
Cc1nc2ccc(NC(=O)C3CCCCC3)cc2s1	22.7	–
CCOC(=O)CNc1nc(Cl)nc(Nc2ccccc2)n1	–	15.8 µM (active)
COc1ccc(-n2c(=O)c3ccccc3n(Cc3ccccc3Cl)c2=O)cc1	13.8	–
CC(C)(C(=O)NO)c1ccccc1	28.4	–
Cc1c(NC(=O)Nc2cccc([N+](=O)[O-])c2)c(=O)n(-c2ccccc2)n1C	0	–
O=C(CCNC(=O)c1ccccc1)NN=Cc1ccc(Br)o1	-7.6	–
COc1ccc(-c2noc(-c3cccc(OC)c3OC)n2)cc1OC	–	3.98 µM (active)
CCCCOC(=O)Nc1nnc(CC(=O)NCc2ccccc2)s1	-16.7	–
CCOc1cccc(OCCCOc2cccc3cccnc23)c1	24.7	–
CC(=O)Nc1ccc(C=Cc2ccc([N+](=O)[O-])cc2)cc1	–	1.78 µM (active)
COc1ccc(COCC(O)CN2CCC(C(N)=O)CC2)cc1 (stereo not drawn)	-22.9	–
